Tau fibril FP – blocks human tau fibril formation measured by polarization; P10636; K18 P301L tau heparin fibrillization, Alexa594 FP, 6 h; Potency, µM (highest dose often 57.7 µM), hits mostly inhibitors; 280,000 tested, 0.39% active; AID 1468; also: nearly all actives have a fitted effect of over 55% in size
Target sequence (P10636 561-689 P618L limits assumed): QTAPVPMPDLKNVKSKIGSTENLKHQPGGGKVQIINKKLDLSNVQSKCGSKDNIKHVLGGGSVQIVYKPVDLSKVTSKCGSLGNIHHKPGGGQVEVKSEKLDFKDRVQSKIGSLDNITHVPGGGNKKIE
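FP of Alexa 594-tau after heparin (20 uM) induction. Substrate: human K18 P301L, 15 uM unlabeled, 0.24 uM labeled. Buffer 100 mM sodium acetate pH 7. 6 hr, 37 C.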
Sfp PPTase inh – Sfp phosphopantetheinyl transferase inhibition. Potency, µM, usual class: inhibitors. AID 1490. Biochemical Sfp PPTase activity, qHTS. 310,000 tested, 3.5% active. Q9F4F7;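 also: the enzyme is Sfp with the accession as filed and its product quenches rhodamine fluorescence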
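Fluorescence-quenching assay: 15 nM Sfp-PPTase preincubated 15 min at room temperature with compound, then 5 uM rhodamine-CoA and 12.5 uM BHQ-2-labelled YbbR peptide added. Fluorescence (ex 525/em 598 nm) read at start and after 30 min; difference gives rate.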
Coupling enz – coupling enzyme interference in Giardia aldolase counter-screen; 290,000 tested, 0.67% active; activity change, negative = inhibition, % at 58.2 µM, hits read low; coupling enzyme system counterscreen, AmpLite Red fluorescence; in the data active = activity change below about -30%
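Coupling enzymes only (glyceraldehyde-3-phosphate) + compound, at 57.5 uM final, 10 min RT; add substrate/coupling/AmpLite Red mix, 20 min RT; fluorescence ex 525/em 598 nm. Actives flag coupling-system interference.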
Tau ThT inhib – tau fibrillization inhibition (ThT binding); P10636; recombinant tau K18 P301L, heparin-induced fibrillization, ThT fluorescence; Potency, µM (doses to about 57.4 µM), most hits filed as inhibitors; 270,000 tested, 2.1% active; AID 1460; also: nearly all actives have a fitted effect of over 55% in size
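Using a mix of unlabeled (15 uM) and Alexa 594-labeled (0.24 uM) tau K18 P301L, heparin-triggered fibrillization over 6 hr at 37 C was scored by ThT fluorescence.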
Tau fluor counter – counter-screen for tau fibril formation inhibitors. tau K18 P301L (four-repeat tau fragment) Alexa594 fluorescence, heparin fibrillization. Potency, µM (doses to about 57.7 µM). 280,000 tested, 0.93% active; also: nearly all actives have a fitted effect of over 55% in size
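Human K18 P301L tau (15 uM unlabeled plus 0.24 uM Alexa 594-labeled, final) in 100 mM sodium acetate pH 7 was mixed with compound and 20 uM heparin and incubated 6 hr at 37 C.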
A number is an active result; . = inactive; ? = inconclusive; / = not tested or not shown; [ ] = remark or other dose. A selection: hits, their analogues and other compounds. The true share with any hit is near 5.2%. Unless noted, calls follow the shape of the dose curve; as a rule, active = well fitted curve in the direction sought with a large enough effect; inconclusive = small, poorly fitted or top-dose-only effect, or another doubt; inactive = no such curve, though single readings can be large; an effect the other way counts as inactive or inconclusive.

SMILES	Tau fibril FP	Sfp PPTase inh	Coupling enz	Tau ThT inhib	Tau fluor counter
N#C/C(=C/c1ccco1)C(N)=S	?	10µM	.	28µM	?
CCOC(=O)c1cnc(N2CCN(c3ccc(C)cc3C)CC2)c2ccccc12	.	/	/	.	.
CCOC(=O)NC1(NCc2ccccc2)Oc2ccccc2O1	.	50µM	.	?	.
S=c1[nH]c(-c2ccccc2)cn1/N=C/c1cccnc1	.	45µM	.	/	.
S=c1nc(-c2cc(Cl)cc(Cl)c2)[nH][nH]1	.	40µM	.	.	.
CCn1nc(-c2ccccc2)c(-c2ccccc2)c(C(=O)Nc2nc(C)c(C(=O)N(C)C)s2)c1=O	.	/	/	.	.
Cn1nnc(NC(=O)c2ccco2)n1	.	.	.	.	.
Cc1ccc(-c2csc(NC(=O)c3cccc(N4C(=O)CCC4=O)c3)n2)o1	.	20µM	.	.	.
CCOc1ccc(C(=O)OCc2cc(=O)n3cc(C)sc3n2)cc1	.	/	/	.	.
Cc1ccc(OCc2cc(=O)n3cc(C)sc3n2)c(C)c1	.	/	/	?	.
COc1ccc(OC)c(NC(=O)c2nc(S(=O)(=O)Cc3ccccc3)ncc2Cl)c1	/	.	/	/	/
O=C(NCc1ccccc1)c1cc(-c2cccs2)on1	.	.	.	.	.
COc1ccc(NC(=O)CSc2nc(-c3cccc(C)c3)[nH]c2-c2ccccc2)cc1OC	.	/	/	?	8.91µM[quencher]
CNc1cc(-c2ccccc2C)ncn1	/	79µM	.	/	/
Cc1cc(C)c(Cn2c3ccccc3c3cnn(CC(=O)N4CCCCCC4)c(=O)c32)c(C)c1	.	/	/	?	.
COC(=O)c1ccc(CSc2cc(C)c3cccc(C)c3n2)o1	?	10µM	.	.	.
Cc1c(N2C(=O)/C(=C\c3ccc(N(C)C)cc3)N(C)C2=S)c(=O)n(-c2ccccc2)n1C	.	.	.	14µM	.
CCNC(=S)NNc1ccccc1	?	35µM	.	?	.
CCOc1ccc(C2=CSC3=NCCN23)cc1[N+](=O)[O-]	/	.	.	/	/
CC(C)(C)N1C(=O)c2ccccc2NC(=O)N1Cc1ccccc1	.	.	.	.	.
Cc1cc(C)c(C#N)c(SCc2ccccc2C)n1	.	.	.	.	.
CN(C(=O)c1nn(C)c2c1COc1ccccc1-2)c1cccc(C(F)(F)F)c1	.	/	/	.	.
COC(=O)c1ccccc1S(=O)(=O)N1CCc2nc(-c3ccc(OC)cc3C)c3c(c2C1)CO[C@@H](c1ccccc1)C3	.[11.6 µM]	.	.	.[11.5 µM]	.[11.6 µM]
Cc1ccc(C)n1-c1ccc(C(=O)/C=C/N(C)C)cc1	.	.	.	.	.
Cc1ncc(CN2CCCC(C(=O)Nc3ccc(-c4cscn4)cc3)C2)cn1 (centres undefined)	/	.	/	/	/
SMILES	Tau fibril FP	Sfp PPTase inh	Coupling enz	Tau ThT inhib	Tau fluor counter
COc1cc(OC)c([N+](=O)[O-])cc1/C=N/NC(=O)c1ccncc1	?	35µM	-42	25µM	?
COc1ccc(CCNc2nc(-c3sc(C)nc3C)cs2)cc1OC	.	44.7µM	.	?	?
C=C(CC(=O)OC)C[C@]1(CC(=O)OC)CC2(CC=C(C)C)C(=O)C(C(=O)c3ccccc3)=C(OC(=O)c3ccc(Br)cc3)C(CC=C(C)C)(C1)C2=O (some centres undefined)	.[11.6 µM]	.	.	.[11.5 µM]	.[11.6 µM]
Cc1cnc(CNc2cc(-c3ccccc3C(F)(F)F)ncn2)cn1	/	.	.	/	/
NS(=O)(=O)c1ccc(N/N=C/c2ccc(C(=O)O)cc2)c([N+](=O)[O-])c1	.	?	.	11µM	.
COc1cccc(C(=O)NCC(c2ccc(N(C)C)cc2)N2CCc3ccccc32)c1 (centres undefined)	.	/	/	?	?
COc1ccc(NC(=O)c2c(NCc3ccc(OC)c(OC)c3OC)sc3c2CCC3)c(OC)c1	.	/	/	14µM	?
COc1cc(C=C2C(=O)c3ccccc3C2=O)cc(OC)c1OC	.	.	.	14µM	.
NC(=S)Cc1nc(-c2ccc(Cl)cc2)cs1	?	?	.	15.8µM	?
Cc1ccccc1CN1CCN(C(=O)CC(C)C)CC1	/	79µM	.	/	/
CCCCNC(=O)CSc1nc2ccc(N3CCOCC3)cc2c(=O)n1Cc1ccc(OC)cc1	.	.	-31	?	.
O=C(c1ccccc1)c1ccc(OCC(O)CNCc2ccc(Cl)cc2)cc1 (centres undefined)	/	79.4µM	.	/	/
O=C(O)c1ccc(Nc2nc(-c3cc4ccccc4oc3=O)cs2)cc1O	.	35.5µM	.	7.94µM	?
O=c1[nH]c(=S)[nH]c2c1C(c1ccc(Br)cc1)c1c([nH]c(=S)[nH]c1=O)O2	/	45µM	.	/	/
Cc1ccc(Cn2c(C)cc3c(c2=O)C(c2cccs2)C(C#N)=C(N)O3)cc1 (centres undefined)	.	.	.	.	.
Cc1ccc(-c2cc(C(=O)NN3CCOCC3)c3cc(Br)ccc3n2)o1	.	25µM	.	?	.
CSc1ccccc1C(=O)Nc1ncn[nH]1	/	56µM	.	/	/
Cc1nc2ccc(-c3nc4ccccc4o3)cc2[nH]1	.	.	.	.	.
Nc1nc(-c2ccco2)nn1S(=O)(=O)c1ccccc1	.	.	.	.	.
CC(NC(=O)CCCn1c(=O)c2cccn2c2cccnc21)c1ccccc1 (centres undefined)	.	/	/	.	.
CCCn1nnc(NC(=S)NC(=O)c2cccs2)n1	.	40µM	.	.	.
Cc1ccc(N2C(=O)CC(Sc3nc4ccccc4o3)C2=O)cc1Cl (centres undefined)	.	50.1µM	.	?	.
COCCCn1c(SCC(N)=O)nnc1-c1ccccc1	.	.	.	.	.
COc1cccc(-c2cn3c(n2)sc2cc(C(=O)NC4CCCCCC4)ccc23)c1	.	/	/	?	.
COc1ccc(C(=O)c2cc(C(C)=O)c(Nc3ccccc3)s2)cc1	?	50µM	.	.	.
SMILES	Tau fibril FP	Sfp PPTase inh	Coupling enz	Tau ThT inhib	Tau fluor counter
CCOc1ccc(NC(=O)c2ccco2)cc1	.	.	.	.	.
N#CC(C#N)=c1ccc2c(c1)NC1(CCCCC1)N=2	25µM	.	.	14µM	?
CCC(=O)N1CCc2cc(Br)cc(S(=O)(=O)CCC(=O)NCCc3cccc(C)c3)c21	.	/	/	.	.
CCNc1sc(C(=O)c2cccs2)c(N)c1-c1nc2ccccc2s1	.	17.8µM	.	8.91µM	?
O=C(Nc1ccc(Cl)cc1)c1cc2c(cc1O)[nH]c1ccccc12	.	.	.	?	4µM[quencher]
CC(C)(C)OC(=O)NCC12C=CC(O1)C1C(=O)N(Cc3ccccc3)C(=O)C12 (centres undefined)	.	71µM	.	.	.

Screening results as filed in PubChem.
